Data published in the supplement of paper PMC11006884.
Of roughly 6,500 targets only a part is listed; those with a hit were picked by preference. About 2% of all pairs of compound and target were hits.

Compound: COC(=O)C#Cc1ccccc1 [methyl 3-phenylpropiolate]
Test: log2 ratio of iodoacetamide-alkyne labeling of the cysteine site, DMSO over compound (competition); higher = stronger covalent engagement of the cysteine by the compound, active = 1 or more
Conditions: 500 µM; treatment time 1 h; system: HEK293T cell lysate
Outline: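 Three replicates, each with duplicate channels, were prepared from HEK293T lysate (2 mg/mL) treated with vehicle or electrophile at 500 µM for 1 h at ambient temperature. Iodoacetamide alkyne was then applied for 1 h, and samples were clicked to sCIP-TMT reagents, pooled, trypsin-digested overnight at 37 °C, enriched on streptavidin, acid-eluted and analysed on Orbitrap Eclipse LC-MS/MS with FAIMS, with FragPipe quantification. The log2 competition ratio per cysteine is the mean control-channel divided by the mean compound-channel reporter intensity. Cysteines quantified in only one replicate were left out.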

UniProt Q9Y3C8, sequence (Q9Y3C8 whole entry): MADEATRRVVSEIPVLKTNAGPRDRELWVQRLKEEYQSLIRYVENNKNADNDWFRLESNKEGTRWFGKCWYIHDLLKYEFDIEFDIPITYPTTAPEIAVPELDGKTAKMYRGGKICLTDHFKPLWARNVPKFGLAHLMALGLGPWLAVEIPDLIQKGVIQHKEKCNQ
UniProt Q9UK45, sequence (Q9UK45 whole entry, looked up): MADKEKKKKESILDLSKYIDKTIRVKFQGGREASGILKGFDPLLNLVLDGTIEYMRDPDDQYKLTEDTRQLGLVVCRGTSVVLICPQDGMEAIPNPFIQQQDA
UniProt Q9Y223, sequence (Q9Y223 whole entry): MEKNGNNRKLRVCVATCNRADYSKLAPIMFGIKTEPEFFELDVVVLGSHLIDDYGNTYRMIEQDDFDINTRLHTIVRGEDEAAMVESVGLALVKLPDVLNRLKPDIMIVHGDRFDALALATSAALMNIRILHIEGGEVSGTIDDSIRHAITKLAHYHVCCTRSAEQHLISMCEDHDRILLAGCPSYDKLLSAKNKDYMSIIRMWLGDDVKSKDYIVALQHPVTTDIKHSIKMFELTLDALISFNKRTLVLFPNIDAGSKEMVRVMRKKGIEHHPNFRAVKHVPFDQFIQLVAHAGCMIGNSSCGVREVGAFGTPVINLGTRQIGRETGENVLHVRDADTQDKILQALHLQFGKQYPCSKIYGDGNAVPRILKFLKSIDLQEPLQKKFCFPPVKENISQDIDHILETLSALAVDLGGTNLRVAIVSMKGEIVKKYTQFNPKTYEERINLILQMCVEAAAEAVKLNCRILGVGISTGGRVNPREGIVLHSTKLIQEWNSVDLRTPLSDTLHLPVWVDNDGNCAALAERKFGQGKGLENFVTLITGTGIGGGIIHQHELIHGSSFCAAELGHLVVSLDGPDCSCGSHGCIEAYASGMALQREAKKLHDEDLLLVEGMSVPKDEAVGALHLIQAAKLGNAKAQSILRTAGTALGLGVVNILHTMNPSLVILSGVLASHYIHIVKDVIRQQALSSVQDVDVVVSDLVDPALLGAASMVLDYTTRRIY
UniProt Q9NTI5, sequence (Q9NTI5 whole entry): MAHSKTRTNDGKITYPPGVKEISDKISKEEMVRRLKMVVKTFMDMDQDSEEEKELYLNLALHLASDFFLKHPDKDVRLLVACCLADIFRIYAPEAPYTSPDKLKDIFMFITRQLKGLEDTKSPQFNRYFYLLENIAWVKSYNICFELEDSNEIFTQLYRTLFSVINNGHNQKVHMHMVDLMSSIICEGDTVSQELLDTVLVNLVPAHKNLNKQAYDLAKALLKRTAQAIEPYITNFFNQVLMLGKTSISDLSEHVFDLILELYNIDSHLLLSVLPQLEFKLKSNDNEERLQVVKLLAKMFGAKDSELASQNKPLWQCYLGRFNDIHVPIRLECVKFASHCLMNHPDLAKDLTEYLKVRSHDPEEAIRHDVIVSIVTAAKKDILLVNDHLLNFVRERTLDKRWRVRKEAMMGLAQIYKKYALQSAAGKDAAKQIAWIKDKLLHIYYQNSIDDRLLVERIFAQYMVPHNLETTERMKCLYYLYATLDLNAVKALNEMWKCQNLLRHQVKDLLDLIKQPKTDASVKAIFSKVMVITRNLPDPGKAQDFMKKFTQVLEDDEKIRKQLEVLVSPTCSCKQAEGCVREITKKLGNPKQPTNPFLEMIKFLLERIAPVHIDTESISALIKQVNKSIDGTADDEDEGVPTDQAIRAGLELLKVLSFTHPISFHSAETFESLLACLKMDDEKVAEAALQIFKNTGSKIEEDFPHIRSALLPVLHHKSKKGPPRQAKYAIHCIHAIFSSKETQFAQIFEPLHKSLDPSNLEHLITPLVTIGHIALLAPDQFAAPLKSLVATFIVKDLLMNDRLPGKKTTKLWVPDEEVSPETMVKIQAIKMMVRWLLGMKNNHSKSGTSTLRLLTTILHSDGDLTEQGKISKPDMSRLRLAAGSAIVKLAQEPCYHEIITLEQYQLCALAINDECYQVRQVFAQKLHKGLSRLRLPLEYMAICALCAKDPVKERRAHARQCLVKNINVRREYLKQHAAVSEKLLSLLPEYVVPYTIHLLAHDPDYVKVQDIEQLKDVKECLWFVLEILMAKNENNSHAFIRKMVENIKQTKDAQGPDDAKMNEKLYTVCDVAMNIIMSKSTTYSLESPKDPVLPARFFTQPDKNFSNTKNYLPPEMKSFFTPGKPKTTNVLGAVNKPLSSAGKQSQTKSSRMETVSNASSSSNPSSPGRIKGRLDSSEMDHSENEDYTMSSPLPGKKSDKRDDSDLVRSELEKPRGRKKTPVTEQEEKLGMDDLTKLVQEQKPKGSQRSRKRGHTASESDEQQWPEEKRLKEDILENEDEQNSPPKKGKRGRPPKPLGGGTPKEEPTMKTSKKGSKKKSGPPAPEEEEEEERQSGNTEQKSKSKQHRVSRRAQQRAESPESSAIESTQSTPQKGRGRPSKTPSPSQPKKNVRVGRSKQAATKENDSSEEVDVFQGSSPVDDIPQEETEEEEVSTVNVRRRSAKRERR
UniProt Q9P2R3, sequence (Q9P2R3 whole entry, looked up): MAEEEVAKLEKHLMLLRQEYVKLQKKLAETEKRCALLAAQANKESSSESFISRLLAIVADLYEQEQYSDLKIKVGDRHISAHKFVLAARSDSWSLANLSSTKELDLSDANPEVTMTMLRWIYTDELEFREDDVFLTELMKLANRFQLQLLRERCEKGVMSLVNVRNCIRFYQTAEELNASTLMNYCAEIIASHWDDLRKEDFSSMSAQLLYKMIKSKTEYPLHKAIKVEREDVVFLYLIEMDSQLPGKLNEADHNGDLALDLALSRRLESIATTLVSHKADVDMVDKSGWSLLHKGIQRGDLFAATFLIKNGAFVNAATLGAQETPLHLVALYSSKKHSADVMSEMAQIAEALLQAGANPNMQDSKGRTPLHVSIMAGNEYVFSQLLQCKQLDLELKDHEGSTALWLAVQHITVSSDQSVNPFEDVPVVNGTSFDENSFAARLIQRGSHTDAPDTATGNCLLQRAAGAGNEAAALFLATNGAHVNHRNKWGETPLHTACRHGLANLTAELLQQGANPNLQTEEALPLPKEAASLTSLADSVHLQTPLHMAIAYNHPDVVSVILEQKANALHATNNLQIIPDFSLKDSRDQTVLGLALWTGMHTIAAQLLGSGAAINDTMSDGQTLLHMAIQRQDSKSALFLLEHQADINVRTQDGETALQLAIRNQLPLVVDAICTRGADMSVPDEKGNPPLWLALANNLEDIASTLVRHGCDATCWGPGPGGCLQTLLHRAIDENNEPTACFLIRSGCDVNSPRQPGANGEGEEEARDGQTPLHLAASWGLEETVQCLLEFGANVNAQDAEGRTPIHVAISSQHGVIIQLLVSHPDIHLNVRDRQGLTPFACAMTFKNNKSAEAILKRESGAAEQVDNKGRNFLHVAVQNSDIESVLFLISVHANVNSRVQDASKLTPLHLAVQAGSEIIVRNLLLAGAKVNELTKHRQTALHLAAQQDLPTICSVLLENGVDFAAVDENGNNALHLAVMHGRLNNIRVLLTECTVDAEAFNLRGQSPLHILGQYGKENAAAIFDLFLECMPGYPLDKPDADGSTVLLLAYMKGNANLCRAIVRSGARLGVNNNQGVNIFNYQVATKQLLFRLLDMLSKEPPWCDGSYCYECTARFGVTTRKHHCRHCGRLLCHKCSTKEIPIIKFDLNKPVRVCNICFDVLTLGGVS
UniProt Q9NQR4, sequence (Q9NQR4 whole entry, looked up): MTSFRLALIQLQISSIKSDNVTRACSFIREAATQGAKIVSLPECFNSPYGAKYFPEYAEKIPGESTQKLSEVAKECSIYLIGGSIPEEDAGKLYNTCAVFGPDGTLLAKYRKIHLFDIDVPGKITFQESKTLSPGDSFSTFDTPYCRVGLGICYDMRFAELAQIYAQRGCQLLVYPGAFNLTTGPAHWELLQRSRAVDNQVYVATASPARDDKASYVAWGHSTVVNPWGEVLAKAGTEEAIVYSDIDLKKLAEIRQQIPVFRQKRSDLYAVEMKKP
UniProt Q9UDR5, sequence (Q9UDR5 whole entry, looked up): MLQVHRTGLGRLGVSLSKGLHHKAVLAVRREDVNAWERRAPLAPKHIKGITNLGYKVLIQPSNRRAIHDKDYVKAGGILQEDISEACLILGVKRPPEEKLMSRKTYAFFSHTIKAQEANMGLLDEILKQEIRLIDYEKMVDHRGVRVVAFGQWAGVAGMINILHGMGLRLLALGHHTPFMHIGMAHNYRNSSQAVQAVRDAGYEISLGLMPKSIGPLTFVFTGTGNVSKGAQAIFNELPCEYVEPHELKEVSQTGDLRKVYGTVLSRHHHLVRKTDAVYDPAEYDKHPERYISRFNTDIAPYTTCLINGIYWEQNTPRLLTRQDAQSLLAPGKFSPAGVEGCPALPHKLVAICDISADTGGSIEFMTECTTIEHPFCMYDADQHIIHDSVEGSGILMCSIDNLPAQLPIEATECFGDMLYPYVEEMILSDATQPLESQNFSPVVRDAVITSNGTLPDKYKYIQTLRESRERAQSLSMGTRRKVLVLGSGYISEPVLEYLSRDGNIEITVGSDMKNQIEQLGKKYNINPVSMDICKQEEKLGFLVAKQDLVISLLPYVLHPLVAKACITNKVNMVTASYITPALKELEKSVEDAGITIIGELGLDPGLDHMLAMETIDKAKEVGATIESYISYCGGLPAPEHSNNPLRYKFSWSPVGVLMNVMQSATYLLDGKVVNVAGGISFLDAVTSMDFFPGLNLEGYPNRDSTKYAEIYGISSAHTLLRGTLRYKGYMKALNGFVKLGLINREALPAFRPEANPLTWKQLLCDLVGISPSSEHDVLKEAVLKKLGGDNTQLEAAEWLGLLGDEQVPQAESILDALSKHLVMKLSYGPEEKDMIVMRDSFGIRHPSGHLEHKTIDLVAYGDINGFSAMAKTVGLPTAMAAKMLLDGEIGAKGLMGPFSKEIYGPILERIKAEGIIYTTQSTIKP
UniProt Q9NR31, sequence (Q9NR31 whole entry, looked up): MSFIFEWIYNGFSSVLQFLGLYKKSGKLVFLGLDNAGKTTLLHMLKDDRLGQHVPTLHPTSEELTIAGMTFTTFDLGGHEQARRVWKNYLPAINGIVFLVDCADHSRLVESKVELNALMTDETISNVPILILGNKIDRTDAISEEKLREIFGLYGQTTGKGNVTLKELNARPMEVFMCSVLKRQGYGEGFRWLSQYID

Target	log2 ratio of iodoacetamide-alkyne labeling
DERA C118 (UniProt Q9Y315)	0.275 (inactive)
UniProt Q9NRP4_C80	0.483 (inactive)
GNE C357 (UniProt Q9Y223)	0.234 (inactive)
RABGAP1 C1026 (UniProt Q9Y3P9)	-0.252 (inactive)
ANKFY1 C460 (UniProt Q9P2R3)	1.44 (active)
UniProt Q9Y5J5_C87	0.486 (inactive)
RNPEP C181 (UniProt Q9H4A4)	0.0149 (inactive)
NIT2 C146 (UniProt Q9NQR4)	0.119 (inactive)
AASS C87 (UniProt Q9UDR5)	0.102 (inactive)
C11orf68 C222 (UniProt Q9H3H3)	0.528 (inactive)
UniProt Q9NQG6_C111	0.389 (inactive)
SAR1A C178 (UniProt Q9NR31)	0.0354 (inactive)
UniProt Q9NUQ3_C56	1.97 (active)
RCL1 C13 (UniProt Q9Y2P8)	-0.0901 (inactive)
MBD1 C57 (UniProt Q9UIS9)	0.0108 (inactive)
UniProt Q9Y312_C156	0.41 (inactive)
XPO4 C1149 (UniProt Q9C0E2)	0.048 (inactive)
FAM126A C300 (UniProt Q9BYI3)	0.174 (inactive)
PDS5B C1069 (UniProt Q9NTI5)	0.199 (inactive)
FAM120A C531 (UniProt Q9NZB2)	1.68 (active)
LSM7 C76 (UniProt Q9UK45)	0.0557 (inactive)
UNC93B1 C583 (UniProt Q9H1C4)	2.06 (active)
UFC1 C116 (UniProt Q9Y3C8)	0.115 (inactive)
